Screens (PubChem BioAssay)
CCT chaperon mod: modulators of cytosolic chaperonin (CCT/TRiC) activity. purified chaperonin ATPase assay, HTRF ADP detection, 30 min. 0.3% of 360,000 active. activity change, % (no concentration beside the values), hits read low; in the data active = activity change below about -30%; note: % is set by controls: 0 for no effect and ±100 for the full control effect
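ATPase activity: ADP formed was measured by HTRF Transcreener (665/615 nm ratio) after 30 min at 37 deg C with 10 uM ATP. Compounds screened at one 76 uM concentration against 40 or 20 nM TRiC in Tris pH 7.4/KCl/MgCl2/DTT buffer.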
Abeta yeast res: A-beta toxicity reversal in yeast. 0.063% of 410,000 active. AID 1347071. yeast expressing A-beta42, growth rescue, OD600, 48 h; response scale: 0% DMSO, 100% iron-clioquinol control. Potency, µM (series often up to 46.1 µM), actives largely listed as activators; note: potency is the fitted concentration of half-maximal effect; nearly all actives have a fitted effect of over 55% in size
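Yeast A-beta toxicity model in growth medium with pinned compounds, 48 h at 30 C; growth read as absorbance at 600 nm. Normalized to FeCl3/clioquinol equimolar mix (positive) and DMSO (negative).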
FUS yeast rescue: rescues growth of FUS-expressing yeast. 0.24% of 390,000 active. S. cerevisiae FUS-expressing, growth rescue, OD600, 24 h. AID 1347120. Potency, µM (highest dose often 76.6 µM), most hits filed as activators;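 note: potency is the fitted concentration of half-maximal effect; plate controls were DMSO vehicle for no effect and reference control for full effect; nearly all actives have a fitted effect of over 55% in size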
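Restored growth of FUS-toxic S. cerevisiae, read as 600 nm absorbance after 24 h at 30C in galactose medium (starting OD 0.005). Controls CP55940 and DMSO.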
Mm-Cpn inhibitor: M. maripaludis TRiC chaperonin inhibition; purified Mm-Cpn ATPase, ADP Transcreener TR-FRET; Potency, µM (titrated, usually from 76.9 µM), for inactives: at the highest dose activity, negative = inhibition, usual class: inhibitors; 0.031% of 330,000 active; AID 504842; note: potency is the fitted concentration of half-maximal effect; % is set by controls: 0 for no effect and ±100 for the full control effect; nearly all actives have a fitted effect of over 80% in size
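Compound-treated chaperonin, 25 nM final, turns over 10 uM ATP at 37°C for 30 min following a 10 min preincubation; ADP generated competes with ADP-d2 for Eu-cryptate antibody, lowering FRET.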
aSyn yeast inh: alpha-synuclein toxicity inhibition in yeast; Yeast expressing alpha-synuclein, growth rescue, BacTiter-Glo, 24 h; Potency, µM (doses to about 46.1 µM), inactives show at the top dose growth rescue (activation), most hits filed as activators; 0.14% of 370,000 active; AID 652106; note: potency is the fitted concentration of half-maximal effect; % of control where 0% means no effect; nearly all actives have a fitted effect of over 65% in size
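Readout is rescue of growth in alpha-synuclein-expressing yeast, so inhibitors of toxicity appear as activators. Growth after 24 hr at 30 deg C in galactose medium is quantified by luminescence.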
TDP-43 yeast inh: rescues yeast growth from TDP-43 toxicity; TDP-43 expressing yeast growth rescue, BacTiter-Glo, 24 h; Potency, µM (doses to about 46.1 µM), inactives show top-dose growth rescue (activation), most hits filed as activators; 1.8% of 410,000 active; AID 652104; note: potency is the fitted concentration of half-maximal effect; % of control where 0% means no effect; nearly all actives have a fitted effect of over 50% in size
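Luminescence from BacTiter-Glo reports growth of TDP-43-expressing yeast after 24 hr at 30 deg C with compound. Cells were raffinose-pregrown to mid-log, then seeded in galactose medium at OD600=0.02.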
Starred values were filed as active, the others as inactive; i = inactive; u = inconclusive; x = not tested or not shown; [ ] = another dose, or the depositor's remark. Most compounds without a hit are left out; they make up all but 2.3% or so of the library. Unless noted, calls come from the whole dose curve; as a rule, active = well fitted curve in the direction sought with a large enough effect; inconclusive = small, poorly fitted or top-dose-only effect, or another doubt; inactive = no such curve, though single readings can be large; an effect the other way counts as inactive or inconclusive.

SMILES	CCT chaperon mod	Abeta yeast res	FUS yeast rescue	Mm-Cpn inhibitor	aSyn yeast inh	TDP-43 yeast inh
CCOc1ccc(NC(=S)NCc2ccc3c(c2)OCO3)cc1	-1	u	i	-3%	8%	u
CC(C)c1ccccc1NC(=O)CSc1nnc(COc2ccccc2Cl)o1	x	i	i	x	x	20µM*
Cc1n[nH]c2ccccc2c1=O	-1	i	x	x	5%	0%
O=C(NCc1ccccc1F)c1sc2ncccc2c1-n1cccc1	x	i	i	x	x	20µM*
Cc1cc(C)cc(OCCn2nnc3ccccc32)c1	2	i	i	0%	3%	22µM*
C=CCSc1nnc(-c2cc3c(C(F)(F)F)nn(C)c3s2)n1C	-3	i	i	-1%	0%	20%
N#Cc1ccc(C(=O)NC(=S)NC2CCCCC2)cc1	1	u	i	-3%	-9%	22µM*
CCOc1ccc(C(=O)O/N=C(\N)c2ccccn2)cc1	-1	i	i	-1%	-48%	13µM*
Cc1ccc(-c2ccc(/C=N/O)o2)cc1[N+](=O)[O-]	-2	i	i	-1%	-19%	13µM*
COc1ccc2oc(-c3ccccc3)c(C(=O)O)c2c1	1	i	i	-7%	-36%	-29%
CN(C)[C@H]1CCN(c2cccc3c2S(=O)(=O)N2CC[C@@H](C2)O3)C1	x	x	i	x	x	x
Cc1sc2ncn(CC(=O)N3CCN(c4cccc(Cl)c4)CC3)c(=O)c2c1S(=O)(=O)N1CCC(C)CC1	x	i	25µM*	x	x	2%
CCN(C(=O)/C=C/c1ccc(OC)cc1)C1CCS(=O)(=O)C1 (configuration not stated)	-1	i	i	0%	-2%	0%
O=C1N2CCc3ccccc3C2CS(=O)(=O)N1CCc1ccccc1 (configuration not stated)	x	x	i	x	x	x
CCOC(=O)N1C(=O)[C@@](c2ccc(Cl)cc2)(C(C)C)N1C(=O)OCC	2	i	i	0%	-27%	20µM*
c1ccc(-c2nc(-c3ccncc3)no2)cc1	-3	i	i	x	3%	5%
CC(C)(C)c1ccc(S(=O)(=O)N2CCC(Oc3ccc(-n4cnnn4)cc3)CC2)cc1	x	i	i	x	x	20%
CC1(C(=O)Nc2cnc3ccccc3c2)CCN1C(=O)CC(c1ccccc1)c1ccccc1 (configuration not stated)	-1	i	u	x	1%	18µM*
COC(=O)C[C@@H]1CC[C@H]2[C@H](COc3ccc(NC(=O)Nc4cccc(C#N)c4)cc3C(=O)N2C)O1	x	x	i	x	x	x
CC(=O)Nc1ccc(S(=O)(=O)N(Cc2ccccc2)Cc2ccccc2)cc1	x	i	u	x	x	20µM*
Clc1ccc(-n2c(Cc3cccs3)nnc2SC/C=C/c2ccccc2)cc1	x	x	i	x	x	x
COc1ccccc1NC(=O)c1cc2ccccc2o/c1=N\O	-3	i	x	-17%	-14%	18µM*
COc1ccc(S(=O)(=O)N(C(=O)c2ccncc2)c2ccc3oc(C)c(C(C)=O)c3c2)cc1	x	i	i	x	x	0%
O=C1C=C(c2ccc(CO)cc2)C[C@@H](c2ccc(F)cc2)C1	0	i	i	x	14%	35µM*
O=C(Nc1cccn(Cc2c(Cl)cccc2Cl)c1=O)c1ccc(Cl)cc1Cl	0	i	i	-2%	0%	0%
SMILES	CCT chaperon mod	Abeta yeast res	FUS yeast rescue	Mm-Cpn inhibitor	aSyn yeast inh	TDP-43 yeast inh
O=S(=O)(c1cccc(Br)c1)N1CCN(c2ncnc3scc(-c4ccccc4)c23)CC1	3	i	i	x	1%	32%
OC(c1cccc(Cl)c1)c1nc(-c2ccc3c(c2)OCO3)cs1 (configuration not stated)	-4	i	i	x	u	32µM*
COc1ccc(Br)c(C(=O)OCC(=O)NC(=O)NC2CCCC2)c1	-1	i	i	-1%	u	18µM*
CCNC(=O)c1ccc2c(c1)sc1nc(-c3cccc(OC)c3)cn12	x	i	i	x	x	16µM*
CC(C)(C)c1ccc(/C=C(\C#N)C(=O)NC2CC2)cc1	2	i	i	x	27%	35µM*
Cc1cccc(Nc2nnc(SCC3CCCCO3)s2)c1C (configuration not stated)	-1	i	x	3%	16%	-23%
COc1ccc(-c2noc(N3CCC(C(=O)N4CCN(c5ccccc5OC)CC4)CC3)n2)cc1	x	i	u	x	x	28µM*
C[C@H]1Cn2nncc2Cn2c3ccccc3c(=O)n21	x	x	i	x	x	x
O=C(CCc1ccccc1)NNC(=O)c1ccc(Cl)cc1	1	i	i	-1%	6%	-1%
CN(C(=O)c1ccc(Oc2ccc([N+](=O)[O-])cc2)cc1)C1CCCCC1	1	i	u	2%	-13%	20µM*
CCCC(=O)OC12CCCN(C1)/C(=C/c1ccc(C#N)cc1)C2 (configuration not stated)	x	x	i	x	x	x
O=C(CSCc1ccccc1)Nc1cc([N+](=O)[O-])ccc1F	1	i	i	1%	4%	11µM*
O=C(NC1CC1)c1ccc2nc(-c3ccco3)c(-c3ccco3)nc2c1	x	x	x	x	-10%	x
Oc1ccc(Oc2ccc(Oc3ccc(O)cc3)cc2)cc1	-4	i	i	3%	4%	20µM*
Nc1cccc(/C=C2\C=Cc3ccccc32)c1	x	x	x	x	3%	x
COc1ccc2c(c1OC)C(=O)NC(C)=C(C(=O)OC(C)(C)C)C2O (configuration not stated)	-2	i	i	0%	16µM*	16%
O=C(NCc1ccco1)O[C@@H]1CC[C@@]23CCCN2C(=O)CCC[C@H]3C1	x	x	i	x	x	x
Cc1cccc(N2CCN(C(=O)c3ccncc3)CC2)c1C	2	i	i	-1%	3%	26%
S=c1[nH]c2ccccc2n1CCOc1ccccc1	-2	11µM*	i	-4%	13%	u
